Test results from PubChem BioAssay (NCI).
Compounds without any hit were thinned out: in the full panel of roughly 79,000, 15% have a hit. A number with no mark means an inactive call. Activity calls are given as the source filed them. Cut-off read from the data, not from the text of the source: active = growth inhibition above about 70%; inactive = the rest.

Legend:
[1] = NCI Yeast Anticancer Drug Screen. Data for the rad50 strain (AID 155);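 note: 0% = growth of vehicle-only cultures of the same strain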; details: S. cerevisiae rad50 strain growth inhibition; at 50.0 µM; active compounds read high
Summary of the method: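 Vehicle-treated cultures provide the reference for the growth inhibition reported for compound-exposed, repair-deficient yeast.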

[2] = NCI Yeast Anticancer Drug Screen. Data for the mec2-1 strain (AID 157); details: S. cerevisiae mec2-1 strain, at 50.0 µM, active compounds read high
Summary of the method: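 Yeast mec2-1 mutant treated with compound. Readout: growth inhibition vs vehicle controls.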

[3] = NCI Yeast Anticancer Drug Screen. Data for the sgs1 mgt1 strain (AID 161);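 note: 0% = growth of cultures given vehicle only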; details: S. cerevisiae sgs1 mgt1 strain, at 50.0 µM, active compounds read high
Summary of the method: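 Test agents were incubated with a DNA-repair-mutant yeast strain. Growth was then read and compared against vehicle-treated controls.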

[4] = NCI Yeast Anticancer Drug Screen. Data for the cln2 rad14 strain (AID 165);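 note: 0% = growth equal to vehicle treated cultures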; details: S. cerevisiae cln2 rad14 strain, at 50.0 µM, active compounds read high
Summary of the method: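 cln2 rad14 yeast strain; compound exposure; growth inhibition read vs vehicle controls.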

[5] = NCI Yeast Anticancer Drug Screen. Data for the bub3 strain (AID 167); details: S. cerevisiae bub3 mutant strain, at 50.0 µM, active compounds read high
Summary of the method: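 Mutant yeast screening strain plus compound; vehicle-treated cultures serve as the 0% inhibition reference.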

[6] = NCI Yeast Anticancer Drug Screen. Data for the mlh1 rad18 strain (AID 175); details: S. cerevisiae mlh1 rad18 strain growth inhibition; at 50.0 µM; active compounds read high
Summary of the method: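 Yeast w/ defined DNA-repair lesions; compound exposure; growth vs vehicle controls → % inhibition.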

SMILES	growth inhibition [1]	growth inhibition [2]	growth inhibition [3]	growth inhibition [4]	growth inhibition [5]	growth inhibition [6]
Cc1ccc(S(=O)(=O)C23N=NC(C)(C)C2N=NC3(C)C)cc1 (stereo not given)	-10.8%	-19.8%	-6.9%	-58%	-46.6%	5.4%
C[C@H]1C(=O)c2c(cc(O)c(C3OC(CO)C(O)C(O)C3O)c2O)OC1c1ccc(O)c(O)c1 (stereo not given in full)	2.65%	-18.6%	-16.8%	8.45%	-0.25%	12.6%
C=C1C(C)C2C(Cc3ccccc3)NC(=O)C23OC(=O)/C=C\CC(=O)CCC(C)C/C=C/C3C1O (stereo not given)	91.4% (active)	93.2% (active)	93% (active)	90.8% (active)	90.8% (active)	91.2% (active)
CS(=O)(=O)Oc1ccccc1OS(C)(=O)=O	7.95%	8.85%	-14.3%	-27.1%	2.6%	-9.65%
CCCCC1(CCS)C(=O)NC(=Nc2ccccc2)NC1=O (stereo not given)	-0.95%	-3.95%	11.8%	-37.3%	22.7%	-11.8%
COC(=O)c1cc(-c2ccc3ccccc3c2)[nH]c(=O)c1C#N	34.4%	35.2%	65.6%	46.9%	23.2%	67.3%
C[C@]12CC[C@@H]3c4ccc(O)cc4CC[C@H]3[C@@H]1CC[C@@H]2OP(=O)(O)O	-0.15%	-9.95%	-37.1%	-27.4%	-6.45%	-16.6%
C/C(CC(=O)Nc1ccc(Cl)c(Cl)c1)=N/NC(=O)C[N+](C)(C)C	-9.25%	-14.7%	-6.3%	26.6%	-14.8%	-6.1%
CC(=O)OC1C=CCC2C(=O)C3=C(C(=O)c4ccccc4C3=O)C(=O)C12 (stereo not given)	72.6% (active)	21.3%	28%	36.6%	65%	33.2%
CN1C(C)(C)CC(CN2c3ccccc3Sc3ccccc32)C1(C)C (stereo not given)	34.2%	6.8%	37.9%	-19.3%	27.9%	45.2%
O=S(c1ccccc1)[C@H]1CC2C3CC4C2C4C31 (stereo not given in full)	2.3%	4.7%	-1.7%	4.45%	19.9%	17.9%
CN(/N=C(\C(=O)O)c1ccccc1)C1=NCCN1	-12%	-7.95%	-4.65%	41.2%	-1.4%	9.3%
C=CCc1ccc(OC(=O)Nc2ccc(S(=O)(=O)CC)cc2)c(OC)c1	1.65%	-12.8%	-26.4%	-19.9%	-14.2%	-10.3%
CCC[N+]1=C/c2ccccc2OC(=O)/C=C\1[O-]	-36.9%	-11.3%	-14.1%	-8.95%	5.8%	-1.1%
O=CCCC1CCCCC1	4.75%	1.5%	-4.55%	-17.4%	13.1%	-5.7%
CC(C)(CO)NC(=O)c1cccs1	14.8%	5.15%	1.45%	12.7%	-4.35%	-20%
Cn1ccnc1CC(C)(O)c1ccccc1 (stereo not given)	-13.2%	-17.4%	-44.9%	3.9%	-23.4%	6.8%
COc1ccc(NC(=O)Nc2ccc(Cl)cc2C)cc1	-13.4%	-2.8%	-11.6%	-12.2%	-12.5%	-15.2%
O=[N+]([O-])C(=C1NCCN1)C(Cl)=C(Cl)Cl	-43%	-27.9%	5.3%	-18.6%	-1.2%	-26%
O=C(O)c1c(Cl)ccc([N+](=O)[O-])c1Cl	-4.45%	-24.2%	-8.95%	8.8%	-10.6%	-1.45%
